This note sets out measurements from PubChem BioAssay AID1814 (Broad Institute, 2009).

Out of some 300,000 compounds screened, about 22,000 (7.3%) were called active. Not shown: some 2% with an inconclusive outcome. Cut-off read from the data, not from the text of the source: active = activity score below about -60%; inconclusive = mostly about -28% to -61%; inactive = positive scores. This excerpt belongs to a sample that is enriched for actives.

The test is described as follows: Activators working through SNCA 5'UTR binding (MLPCN) (AID 1814). The conditions noted are these: alpha-synuclein 5'UTR reporter, activators screen; stronger effect = lower value; tested at 7.5 µM.
Regarding `CN1c2ccc(C=O)c3c(C=O)ccc(c23)N(C)C1(C)C`, the activity score is 67% (inactive).
Take `O=C(NCc1ccccn1)c1cc(-c2ccccc2Cl)on1`: the activity score is -99.8% (active).
For `Cc1[nH]c(=O)c(C(=O)/C=C/c2ccccc2)c2c1CCCC2`, the activity score was -146% (active).
As to `Cc1cccc(NC(=O)c2ccc3ccccc3n2)n1`, the activity score was -103% (active).
Under `COc1ccc(C(=O)NC2=NCCS2)c(OC)c1` stands -111% (active); under `Clc1ccc(Cc2nnc(-c3cccs3)o2)cc1`, -116% (active); under `CCOc1ccc(N/C=C/C(=O)c2cc(OC)c(OC)c(OC)c2)cc1`, -117% (active).
In the case of `Cc1ccc(NC(=O)Nc2cccc(C(F)(F)F)c2)nc1`, the activity score is -115% (active).
On to `COc1ccc(COC(=O)c2n[nH]c3ccccc23)cc1F`, for which the activity score was -96.4% (active).
For the compound `O=C(CN1C(=O)c2ccccc2S1(=O)=O)N1CCc2ccccc21`, the activity score was 93.5% (inactive).
Consider `O=C(OCC(=O)c1c[nH]c2ccccc12)c1cccc(O)c1`, for which the activity score is -220% (active).
For `O=C1CCCc2c1[nH]c1ccc(Br)cc21`, the activity score was 89% (inactive).
Under `CN(C)c1ccc(/C=N/NC(=O)c2ccc(Cn3cc(Br)cn3)o2)cc1` stands -69.3% (active).
Under `COC(=O)c1c(NC(=O)c2ccccc2F)sc2c1C(C(=O)OC)CC2` (stereo not given) stands -72.4% (active).
Regarding `Cn1c(-c2ccc(C(=O)c3ccccc3)s2)nc2ccccc21`, the activity score was -73.8% (active).
Under `O=C(CCc1ccccc1)Nc1ncc([N+](=O)[O-])s1` stands -165% (active); under `CCn1c(=O)c2cc(C(=O)Nc3cccc(C(C)=O)c3)sc2c2ccccc21`, -66.3% (active); under `C=CCNC(=O)c1ccc2c3n(nc2c1)-c1ccc(C)cc1CO3`, -197% (active).
For `O=C(c1ccc(Cl)cc1)N1N=C(c2ccccn2)CC1(O)C(F)(F)F` (stereo not given), the activity score was 68.6% (inactive).
For the compound `NC(=O)c1ccccc1N=Cc1ccc2ccccc2c1`, the activity score was -211% (active).
Take `COC(=O)c1sc(N2CCN(Cc3ccccc3)CC2)nc1N`: the activity score is -67.9% (active).
Turning to `Brc1ccc2c(c1)[C@H]1OCC[C@H]1[C@@H](c1cccs1)N2`, the activity score is 72.2% (inactive).
Under `O=C(CSc1cccc[n+]1[O-])c1ccc(-c2ccccc2)cc1` stands -146% (active); under `COC(=O)Cc1csc(/N=C/c2c(O)n(-c3cccc(C(F)(F)F)c3)c(=O)c3ccccc23)n1`, 81.8% (inactive).
In the case of `Cc1[nH]n(C(N)=S)c(=O)c1N=Nc1ccc(Cl)cc1Cl`, the activity score is -112% (active).
Regarding `COc1cccc(/C=C2\C=C(c3ccc(C)cc3)OC2=O)c1OC(C)=O`, the activity score is -65.8% (active).
For the compound `CC(=O)Oc1ccccc1C(=O)Nc1ncc([N+](=O)[O-])s1`, the activity score is -68.7% (active).
`CCOc1ccc2cc(C#N)c(SCC(=O)OC)nc2c1`: the activity score is -145% (active).
Consider `Cc1ccc(OCc2cc(C(=O)N(C)CCc3ccccc3)no2)cc1C`, for which the activity score is -115% (active).
Next, `COc1cc(NC(=O)c2cccs2)ccc1NC(=O)c1ccccc1Cl`: -62.1% (active).
Turning to `Cc1nc2cc(NC(=O)NCc3ccccc3)ccc2o1`, the activity score was -102% (active).
With `COc1cccc2sc(Nc3nc(C)c(C(C)=O)s3)nc12`, the activity score was -179% (active).
As for `CCOC(OCC)c1ccc(/C=C\c2nccc(N)n2)cc1`, the activity score was -117% (active).
Under `COc1ccc(C(=O)Nc2ccccc2C(=O)N/N=C/c2ccccc2OC)cc1` stands -124% (active); under `Nc1nonc1-c1noc(-c2ccc(Br)o2)n1`, -80.6% (active).
On to `O=C(/C=C/c1ccc([N+](=O)[O-])o1)NNC(=O)c1ccc(F)cc1`, for which the activity score is -94.3% (active).
For the compound `Cn1ccnc1-c1nnn(-c2ccc(F)cc2)n1`, the activity score is -89.8% (active).
`COc1ccc(Nc2cc(=O)oc3ccccc23)cc1`: the activity score is -97.7% (active).
Regarding `Cc1cc2nc(SCCN3CCOCC3)[nH]c2cc1C`, the activity score is -115% (active).
Consider `COC(=O)c1ccc(CSc2nncn2C)cc1`, for which the activity score was -112% (active).
`O=C(NC1CCCCC1)c1cc(C2CC2)on1`: the activity score is -78% (active).
Turning to `Cc1cc(C(=O)NNC(=S)Nc2ccccc2C)cs1`, the activity score is -135% (active).
As to `Cn1c(=NC(=O)c2ccco2)sc2cccc(F)c21`, the activity score is -151% (active).
Regarding `COc1ccc2[nH]c(=O)c(-c3noc(-c4ccc(F)cc4)n3)cc2c1`, the activity score is -111% (active).
Consider `COc1ccc(/C(N)=N/OC(=O)Cc2ccccc2)cc1`, for which the activity score was -125% (active).
`Cn1c(=NC(=O)C2CC2)sc2cc(F)cc(F)c21`: the activity score is -88% (active).
Under `O=C(/C=C/c1ccc2c(c1)OCCO2)c1ccc(O)cc1` stands -260% (active).
Turning to `CCOc1ccc(NC(=O)Nc2cc(C)ccc2OC)cc1`, the activity score is -78.4% (active).
Under `CC(=O)c1ccc(NC(=O)CCc2nnc3ccc(NCc4ccco4)nn23)cc1` stands -95.3% (active).
Turning to `CC1CCC(NC(=O)CNC(=O)c2ccc3ccccc3c2)CC1` (stereo not given), the activity score is -74% (active).
Under `Cc1ccc(N2C(=O)S/C(=C/c3cn(C)c4ccccc34)C2=O)cc1` stands -177% (active).
`O=C(Nc1cccc2ccccc12)c1onc2c1CCCC2`: the activity score is -204% (active).
Under `O=C(O)c1cccc(N=NN2CCCCCC2)c1` stands -74.8% (active); under `O=C(CSc1nnc2ccccn12)c1ccccc1`, -81.7% (active); under `CNc1[nH]ncc1[N+](=O)[O-]`, -74.2% (active).
Regarding `COc1ccc(C(CC(=O)c2ccccc2)S(=O)(=O)c2ccccc2)cc1` (stereo not given), the activity score is -120% (active).
Turning to `COc1ccc(OC)c(/C(C)=N\NC(=O)c2cc3cc(Cl)ccc3n2C)c1`, the activity score is -215% (active).
Under `COc1cc(NC(=O)c2ccc(-c3csc(C)n3)cc2)c(OC)cc1Cl` stands -64.4% (active); under `COc1ccc(C(=O)Nc2cc(C)c(NC(=O)c3ccccc3OC)cn2)cc1`, -115% (active); under `Oc1ccc(-c2csc(Nc3cccnc3)n2)cc1`, -116% (active).
Next, `O=C(NC1=NCCS1)c1ccc(Cl)s1`: -112% (active).
For `OCCN1CCN(C(=S)c2ccc(-c3ccccc3)cc2)CC1`, the activity score was 88% (inactive).
With `Cc1ccc(NC(=O)Nc2ccccc2)c(Br)c1`, the activity score was -192% (active).
For `O=C1C(C=NCC2CCCO2)=C(O)c2ccccc21` (stereo not given), the activity score was -95.6% (active).
For `Fc1ccc2nc(N3CCCCC3)sc2c1`, the activity score is -129% (active).
Consider `c1ccc(-n2ncc3c2ncn2c(C4CCCCC4)nnc32)cc1`, for which the activity score is -128% (active).
For the compound `Cc1nc(NC(=O)C2CCCCC2)sc1C`, the activity score was -136% (active).
Take `COc1cc(CNc2ncn[nH]2)ccc1OCc1ccccc1C`: the activity score is -65.6% (active).
As for `CC(C)[C@@H]1COC(c2cccc(C3=N[C@H](C(C)C)CO3)c2)=N1`, the activity score is -152% (active).
For the compound `S=C(NCc1ccco1)Nc1ccc2c(c1)OCCO2`, the activity score was -105% (active).
`CSc1nccc(NC(=O)c2ccc(C(C)(C)C)cc2)n1`: the activity score is -147% (active).
For `N#CC(=C1SC=CS1)c1nc(-c2ccccc2)cs1`, the activity score is -305% (active).
Consider `CCS(=O)(=O)C1=NSC2=NC(=O)/C(=C\c3cc(C)n(-c4cccc(OC)c4)c3C)C(=N)N21`, for which the activity score is -130% (active).
On to `O=C(CSc1ccc(-c2ccc(-n3cccn3)cc2)nn1)Nc1ccc([N+](=O)[O-])cc1`, for which the activity score was -99.7% (active).
In the case of `S=C(Nc1ccc(Br)cc1Cl)N1CCC2(CC1)OCCO2`, the activity score was -70.7% (active).
Consider `S=C(NCCc1ccccc1)NCC1CCCO1` (stereo not given), for which the activity score is -78.2% (active).
Take `CCn1ccnc1CN(C)Cc1nc(-c2ccc3c(c2)OCO3)no1`: the activity score was -80.6% (active).
For the compound `Cc1ccc(F)c(NC(=O)CCc2ccccc2)c1`, the activity score was -92.3% (active).
`CC(C)OC(=O)c1sc2nc3c(cc2c1N)C(=O)CCC3`: the activity score is -182% (active).
Regarding `C/C(=N\NC(=O)c1cccnc1)c1ccc(-c2ccccc2)cc1`, the activity score was -92.7% (active).
As for `CN1C(=O)/C(=C/C=C2\SCCN2C)OC1=S`, the activity score is -169% (active).
Take `Oc1ccc(/C=N/NC2=NCCCCC2)c(O)c1`: the activity score was -141% (active).
Turning to `O=C(NNC(=O)c1ccc(Cl)cc1Cl)c1cccs1`, the activity score is -115% (active).
In the case of `O=C(c1ccc(Cl)cc1)c1cnc(Nc2ccccc2)s1`, the activity score is -159% (active).
`CCOc1cc(N2CCOCC2)c(OCC)cc1NC(=O)COc1cccc2cccnc12`: the activity score is 88.8% (inactive).
Next, `CC(=O)Nc1cccc(-c2csc(Nc3cccc(C)n3)n2)c1`: -234% (active); `CC(=O)c1cccc(NC(=O)Nc2ccc(C)cc2)c1`: -144% (active); `COc1cccc(C(=O)Nc2cc3c(cc2Br)OCCCO3)c1`: -98.2% (active).
On to `Cc1ccc(NC(=O)c2csc3c2CCCC3)cc1`, for which the activity score was -158% (active).
For the compound `CCOc1ccc(N2C(=O)CC(N(O)c3ccccc3)C2=O)cc1` (stereo not given), the activity score is -65% (active).
Under `COc1ccc2[nH]c3c(=O)n(Cc4ccco4)cnc3c2c1` stands -65.2% (active); under `Cn1c(SCc2nc3ccccc3s2)nnc1-c1ccc2c(c1)OCO2`, -72.1% (active); under `CCN1CCN(C(C(=O)NC2CCCC2)c2cc3c(cc2[N+](=O)[O-])OCO3)CC1` (stereo not given), -63% (active).
As to `C/C(=N\Nc1ncc(Cl)cc1Cl)c1ccc(S(=O)(=O)NCc2ccco2)cc1`, the activity score is -141% (active).
Take `Cc1ccccc1-n1c(C)cc(/C=C2\NC(=O)NC2=O)c1C`: the activity score is -131% (active).
As for `c1ccc(-c2cc(-c3ccccc3)[nH]n2)cc1`, the activity score is -106% (active).
As to `O=C(Cc1cccs1)NCc1cccc(C(F)(F)F)c1`, the activity score was -110% (active).
In the case of `CCc1ccccc1OCC(=O)Nc1ccc2c(c1)OCCO2`, the activity score was -104% (active).
Under `O=C(CN1C(=O)C2C3C=CC(C3)C2C1=O)Nc1nc(-c2ccccn2)cs1` (stereo not given) stands 82.4% (inactive).
Turning to `CC(=O)c1cc(C#N)c(SCC(=O)Nc2nccs2)nc1C`, the activity score is -110% (active).
Next, `O=C1c2ccccc2NC(c2ccccc2O)N1NS(=O)(=O)c1ccccc1` (stereo not given): -64.1% (active); `C/C(=N/Nc1nc(-c2ccccc2)c(CC(=O)O)s1)c1ccccc1`: -168% (active); `COc1cccc(/C=C/C(=O)Nc2ccc3c(c2)OCCO3)c1`: -94% (active).
As for `Cc1nn(-c2ccc([N+](=O)[O-])cc2)c(N)c1-c1ccccc1`, the activity score is -143% (active).
As for `Cc1cc(/C=C2/SC(=O)N(CC(=O)OC(C)C)C2=O)c(C)n1C`, the activity score is -159% (active).
